Data: PubChem BioAssay
Active and inactive are the calls of the source.

Assays:
Albumin (Bos taurus) = Albumin (Bos taurus) (UniProt P02769); assay: bovine serum albumin binders on microarray, profiling panel, artefact control for SMM control protein annotation, biochemical, small-molecule microarray, Alexa647 label, 635/667 nm fluorescence (AID 1118); details: BSA-A647 binding, fluorescence 635 nm, higher = more signal;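 further: score merges 667 nm emission intensity and signal-to-noise per printed compound spot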
Albumin (Bos taurus), sequence (P02769 whole entry, looked up): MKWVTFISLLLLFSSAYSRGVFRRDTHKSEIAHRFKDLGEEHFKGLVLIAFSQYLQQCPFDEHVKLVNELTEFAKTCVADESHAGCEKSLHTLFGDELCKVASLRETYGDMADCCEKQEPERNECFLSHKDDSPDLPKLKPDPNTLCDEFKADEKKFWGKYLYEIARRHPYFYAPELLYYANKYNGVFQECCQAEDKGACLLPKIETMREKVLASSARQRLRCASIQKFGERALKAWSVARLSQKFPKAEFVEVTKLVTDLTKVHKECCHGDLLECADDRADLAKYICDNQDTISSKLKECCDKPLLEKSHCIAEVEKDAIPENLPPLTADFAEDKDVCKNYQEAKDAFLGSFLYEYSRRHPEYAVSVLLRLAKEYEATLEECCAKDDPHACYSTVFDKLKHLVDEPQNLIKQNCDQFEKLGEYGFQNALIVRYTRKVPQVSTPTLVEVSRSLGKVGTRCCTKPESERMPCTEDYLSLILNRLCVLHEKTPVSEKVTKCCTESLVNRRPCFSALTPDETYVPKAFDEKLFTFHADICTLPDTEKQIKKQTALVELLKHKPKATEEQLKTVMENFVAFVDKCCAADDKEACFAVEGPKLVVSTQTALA

[1] = small-molecule microarray binders of probe aXIP, primary screen, biochemical, NeuroSMM set, 635/667 nm fluorescence (AID 1119); details: higher = more signal, called active from +8 up or from −8 down;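 further: probe is the protein aXip251-270 applied at 1 µg/mL to compound-printed slides; binding of probe to printed compounds measured as 667 nm fluorescence plus signal to noise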
[2] = small-molecule binders of probe aNOTCH3, primary screen, biochemical, small-molecule microarray, 635/667 nm fluorescence (AID 1120); details: higher = more signal;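 further: probe is a biotin-tagged antibody raised against NOTCH3 rather than NOTCH3 protein; score merges spot fluorescence near 667 nm with spot signal to noise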
[3] = small-molecule binders of probe aNOTCH2, primary screen, biochemical, small-molecule microarray, 635/667 nm fluorescence (AID 1121); details: higher = more signal;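 further: score merges feature fluorescence read at 667 nm with its signal to noise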
[4] = target: Carbonic anhydrase 2 (Homo sapiens) (UniProt P00918); assay: CAII small-molecule binders, profiling panel, biochemical, small-molecule microarray, Alexa647-labelled CAII (AID 1122); details: CAII-A647 binding fluorescence, higher = more signal
[5] = COS7 lysate on small-molecule microarray, probe aHis, 635 nm (AID 1123); details: COS7 cell lysate, fluorescence, higher = more signal;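 further: z-score combines 667nm fluorescence intensity with signal-to-noise per printed compound spot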
[6] = compound binding in COS7 lysate, probe aLAP1, primary screen, cell lysate, small-molecule microarray (AID 1124); details: probe aLAP1, fluorescence, higher = more signal;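 further: lysate comes from COS7 cells expressing LAP1 and is applied at 0.3 µg/mL; score merges spot fluorescence near 667 nm with signal-to-noise over triplicate slides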
Sam68 (KHDRBS1) = assay: Sam68 small-molecule binders, primary screen, biochemical, small-molecule microarray, 635 nm fluorescence (AID 1125); details: small-molecule microarray binding, higher = more signal;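 further: score merges 667 nm channel intensity with signal to noise over triplicate slides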
[7] = system: Chordin-like protein 2 (CHRDL2); assay: CHRDL2 small-molecule binders, primary screen, biochemical, small-molecule microarray, 635 nm fluorescence (AID 1126); details: small-molecule microarray binding, fluorescence 635 nm; higher = more signal;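 further: printed compound slides probed with Chrdl2 protein at 4 µg/mL for 1 h at 4 C; score merges 667 nm emission intensity with signal to noise over three replicate slides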
[8] = target: Concanavalin-A (Canavalia ensiformis) (UniProt P02866); assay: ConA small-molecule binders, primary screen, artefact control for SMM control protein annotation, biochemical, small-molecule microarray, Alexa647 label, 635 nm (AID 1127); details: ConA-A647 binding fluorescence, higher = more signal;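 further: z combines 667 nm emission intensity with signal-to-noise across three replicate slides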
Concanavalin-A (Canavalia ensiformis), sequence (P02866 whole entry, looked up): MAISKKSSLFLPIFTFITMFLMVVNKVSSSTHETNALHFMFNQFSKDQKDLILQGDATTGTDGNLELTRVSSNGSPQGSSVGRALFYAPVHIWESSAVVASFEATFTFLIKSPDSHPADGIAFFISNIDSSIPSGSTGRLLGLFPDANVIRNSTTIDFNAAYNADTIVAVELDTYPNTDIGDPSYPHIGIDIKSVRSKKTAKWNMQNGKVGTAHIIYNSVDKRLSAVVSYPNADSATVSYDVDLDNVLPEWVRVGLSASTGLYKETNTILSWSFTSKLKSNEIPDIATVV

[9] = anti-His antibody binders, primary screen, artefact control for SMM control protein annotation, biochemical, small-molecule microarray, 635 nm fluorescence (AID 1128); details: anti-His Alexa647 antibody binding, higher = more signal;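 further: score merges feature fluorescence with signal-to-noise for each printed compound spot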
[10] = system: Human papillomavirus type 1a E7 protein (residues 1-88); assay: HPV1a E7 small-molecule binders, primary screen, biochemical, small-molecule microarray, residues 1-88, 635 nm (AID 1129); details: small-molecule microarray binding, fluorescence 635 nm; higher = more signal
[11] = target: Focal adhesion kinase 1 (Homo sapiens) (UniProt Q05397); assay: small-molecule microarray binders of FAK, primary screen, biochemical, 635/667 nm fluorescence, BSA, DTT (AID 1130); details: PTK2 binding, 635 nm fluorescence, higher = more signal;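 further: composite of spot emission at 667 nm and signal to noise over triplicate slides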
Focal adhesion kinase 1 (Homo sapiens), sequence (Q05397 whole entry, looked up): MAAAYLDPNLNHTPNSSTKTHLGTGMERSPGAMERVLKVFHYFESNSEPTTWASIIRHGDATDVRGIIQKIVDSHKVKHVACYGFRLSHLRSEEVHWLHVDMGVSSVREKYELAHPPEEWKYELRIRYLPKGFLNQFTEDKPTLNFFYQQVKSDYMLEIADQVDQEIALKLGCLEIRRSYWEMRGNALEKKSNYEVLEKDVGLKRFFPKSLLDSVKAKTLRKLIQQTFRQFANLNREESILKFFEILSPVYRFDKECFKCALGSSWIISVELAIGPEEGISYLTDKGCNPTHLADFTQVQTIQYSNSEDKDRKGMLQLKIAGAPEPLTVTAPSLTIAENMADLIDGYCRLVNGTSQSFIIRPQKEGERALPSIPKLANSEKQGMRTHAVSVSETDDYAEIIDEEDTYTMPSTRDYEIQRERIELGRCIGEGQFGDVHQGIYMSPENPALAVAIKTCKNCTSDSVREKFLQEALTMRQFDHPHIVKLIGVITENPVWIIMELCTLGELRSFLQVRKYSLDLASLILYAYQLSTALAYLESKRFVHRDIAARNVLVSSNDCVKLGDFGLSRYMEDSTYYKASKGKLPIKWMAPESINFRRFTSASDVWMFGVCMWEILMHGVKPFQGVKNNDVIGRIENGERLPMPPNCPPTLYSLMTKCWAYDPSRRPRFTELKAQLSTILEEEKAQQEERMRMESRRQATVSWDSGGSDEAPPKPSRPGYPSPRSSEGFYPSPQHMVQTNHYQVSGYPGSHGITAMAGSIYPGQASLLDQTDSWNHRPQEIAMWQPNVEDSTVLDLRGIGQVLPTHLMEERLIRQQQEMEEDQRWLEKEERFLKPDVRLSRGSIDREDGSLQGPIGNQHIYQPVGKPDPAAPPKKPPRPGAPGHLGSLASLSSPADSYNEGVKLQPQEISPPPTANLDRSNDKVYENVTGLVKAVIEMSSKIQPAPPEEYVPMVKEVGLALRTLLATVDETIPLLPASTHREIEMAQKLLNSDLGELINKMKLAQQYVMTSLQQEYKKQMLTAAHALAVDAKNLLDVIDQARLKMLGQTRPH

[12] = system: Fibrinogen (Alexa647-labelled); assay: fibrinogen binders on compound microarrays, profiling panel, artefact control for SMM control-protein annotation, biochemical, small-molecule microarray, 635/667 nm fluorescence (AID 1131); details: fibrinogen-A647 binding fluorescence, higher = more signal;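 further: z-score merges 667 nm fluorescence with per-spot signal-to-noise over triplicate slides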
[13] = target: Follistatin (Homo sapiens) (UniProt P19883); assay: follistatin binders on small-molecule microarrays, primary screen, biochemical, small-molecule microarray, 635/667 nm fluorescence (AID 1132); details: FST binding, 635 nm fluorescence, higher = more signal
Follistatin (Homo sapiens), sequence (P19883 whole entry, looked up): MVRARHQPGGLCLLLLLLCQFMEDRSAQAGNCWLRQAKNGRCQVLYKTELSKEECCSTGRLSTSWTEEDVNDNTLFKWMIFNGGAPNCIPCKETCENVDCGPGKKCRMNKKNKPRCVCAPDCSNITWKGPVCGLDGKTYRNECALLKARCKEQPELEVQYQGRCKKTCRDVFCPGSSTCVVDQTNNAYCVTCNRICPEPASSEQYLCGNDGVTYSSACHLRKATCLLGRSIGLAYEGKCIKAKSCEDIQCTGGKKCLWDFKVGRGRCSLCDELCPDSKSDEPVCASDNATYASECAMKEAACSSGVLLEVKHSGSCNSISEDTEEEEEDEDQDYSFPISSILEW

[14] = target: Fibroblast growth factor 2 (Homo sapiens) (UniProt P09038); assay: FGF2 binders on small-molecule microarrays, primary screen, biochemical, small-molecule microarray, 635/667 nm fluorescence (AID 1133); details: small-molecule microarray binding, FGF2, fluorescence 635/667; higher = more signal
Fibroblast growth factor 2 (Homo sapiens), sequence (P09038 whole entry, looked up): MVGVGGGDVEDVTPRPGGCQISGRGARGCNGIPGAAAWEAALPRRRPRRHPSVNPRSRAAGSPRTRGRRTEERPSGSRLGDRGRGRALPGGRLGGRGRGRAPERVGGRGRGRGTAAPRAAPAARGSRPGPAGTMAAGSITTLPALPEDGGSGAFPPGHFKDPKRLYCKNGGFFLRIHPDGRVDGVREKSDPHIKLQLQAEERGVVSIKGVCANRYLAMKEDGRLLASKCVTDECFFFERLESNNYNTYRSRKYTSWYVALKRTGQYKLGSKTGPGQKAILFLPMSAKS

[15] = mitochondrial membrane potential change in A549 cells, profiling panel, cell-based, JC-1 fluorescence, basal, 24 h, 100 nL (AID 1138); details: higher = more signal;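 further: A549 lung adenocarcinoma cells under basal conditions with no added stimulus; test concentration not given here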
Lefty1 = Lefty1 binders on small-molecule microarrays, primary screen, biochemical, small-molecule microarray, 635/667 nm fluorescence (AID 1139); details: small-molecule microarray binding, fluorescence 635/667; higher = more signal
[16] = system: wheat germ agglutinin (Triticum aestivum), Alexa647-labelled; assay: wheat germ agglutinin binders on compound microarrays, profiling panel, artefact control for SMM control-protein annotation, biochemical, small-molecule microarray, 635/667 nm fluorescence (AID 1140); details: WGA-A647 binding, 635 nm fluorescence, higher = more signal;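 further: score merges 667 nm feature emission with signal to noise over triplicate slides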
[17] = target: Luciferin 4-monooxygenase (Photinus pyralis) (UniProt P08659); assay: firefly luciferase enzyme inhibitors, primary screen, biochemical, luminescence, purified enzyme, 2006 set (AID 1141); details: SteadyGlo luminescence, 30 min, higher = more signal, called active from +8 up or from −8 down;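 further: cell-free assay with purified firefly luciferase at 100 ng per well in PBS; test concentration not given here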
Luciferin 4-monooxygenase (Photinus pyralis), sequence (P08659 whole entry, looked up): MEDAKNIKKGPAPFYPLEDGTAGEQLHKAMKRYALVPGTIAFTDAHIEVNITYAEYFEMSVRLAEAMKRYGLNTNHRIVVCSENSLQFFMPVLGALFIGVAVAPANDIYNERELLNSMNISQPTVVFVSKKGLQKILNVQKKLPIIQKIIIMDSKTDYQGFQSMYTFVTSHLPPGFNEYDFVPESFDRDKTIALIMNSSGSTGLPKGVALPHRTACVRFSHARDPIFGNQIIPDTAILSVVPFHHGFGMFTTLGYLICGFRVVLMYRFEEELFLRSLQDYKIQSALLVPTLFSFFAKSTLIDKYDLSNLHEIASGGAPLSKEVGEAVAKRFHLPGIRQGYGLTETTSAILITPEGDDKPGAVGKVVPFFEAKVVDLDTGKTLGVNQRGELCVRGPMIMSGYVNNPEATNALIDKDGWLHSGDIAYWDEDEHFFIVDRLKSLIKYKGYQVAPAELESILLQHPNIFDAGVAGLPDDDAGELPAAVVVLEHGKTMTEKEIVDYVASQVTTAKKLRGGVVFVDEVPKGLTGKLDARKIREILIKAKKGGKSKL

Compound | composite z-score (Albumin (Bos taurus)) | composite Z-score [1] | composite z-score [2] | composite z-score [3] | composite z-score [4] | composite z-score [5] | composite z-score [6] | composite z-score (Sam68 (KHDRBS1)) | composite z-score [7] | composite z-score [8] | composite z-score [9] | composite z-score [10] | composite z-score [11] | composite z-score [12] | composite z-score [13] | composite z-score [14] | z-score [15] | composite z-score (Lefty1) | composite z-score [16] | z-score [17]
COCCCNC(=O)[C@]1(Cc2ccccc2)N=C(c2ccc(OCCCO)cc2)O[C@@H]1c1ccccc1 | 0.998 | 0.12 (inactive) | 0.108 | 0.0745 | 0.726 | 3.09 | 0.401 | 1.31 | -0.547 | 1.02 | 1.26 | 1.23 | 1.03 | 0.99 | 0.355 | 0.827 | 0.549 | -0.334 | 1.09 | -0.515 (inactive)
O=C1[C@H]2[C@H]3[C@H](O)[C@H](O)CC(=NOC[C@@H](O)COCc4ccco4)[C@H]3CC[C@H]2C(=O)N1C1CCCCC1 | -0.709 | -0.47 (inactive) | 0.0459 | -0.258 | -0.379 | -0.317 | -0.342 | 0.191 | 1.42 | -0.843 | -0.0844 | -0.476 | -0.329 | -1.02 | 1.21 | 1.07 | -0.948 | 1.3 | -1.22 | 0.822 (inactive)
CCOC(=O)C[C@H]1[C@H](OC(=O)c2ccc(C(=O)c3ccccc3)cc2)[C@@H](NC(=O)c2ccc(-c3ccccc3)cc2)c2cc(OCCCO)ccc2N1C(=O)c1ccc2ccccc2n1 | 0.0279 | 0.228 (inactive) | 0.0084 | -0.101 | 0.0886 | 0.71 | -0.142 | 1.31 | 0.611 | 0.844 | 0.128 | 1.01 | 0.0723 | 0.873 | 0.864 | 0.688 | 0.421 | 1.07 | 0.185 | 0.881 (inactive)
CC(CCN1CCc2nc(-c3ccccc3)c(-c3ccccc3)cc2C1)=NOC[C@@H](C)[C@H](OCc1ccccc1)C(C)C | 0.474 | -0.193 (inactive) | 0.0375 | -0.177 | -0.0642 | 0.271 | -0.2 | -1.19 | -1.11 | -0.198 | 1.45 | -1.69 | 0.123 | -0.242 | -1.45 | -1.14 | 0.436 | -0.677 | -0.469 | -1.09 (inactive)
[N-]=[N+]=NCc1ccccc1[C@@H]1OC(c2ccc(OCCCO)cc2)=N[C@]1(Cc1ccccc1)C(=O)N1CCOCC1 | 0.923 | 0.0976 (inactive) | 0.387 | 0.34 | 0.514 | 3.06 | 0.827 | 1.32 | 0.766 | 1.16 | 2.32 | 1.11 | 0.373 | 0.998 | 1.15 | 0.593 | 1.23 | 0.115 | 1.26 | -0.633 (inactive)
Cn1cccc1C(O)C1C=CC2C(=O)NC(=O)C2N1Nc1ccccn1 (stereo not given) | 0.809 | 0.0019 (inactive) | -0.0166 | -0.171 | 0.914 | -0.318 | 0.503 | -1.45 | 0.148 | -0.0954 | 0.195 | -0.789 | -0.35 | -0.0084 | 0.776 | 0.126 | -1.96 | 0.097 | 1.03 | -1.41 (inactive)
COc1ccc([Si](C)(C)[C@@H]2[C@@H](CCO)O[C@]3(C(=O)N(Cc4ccc(NC(C)=O)cc4)c4ccccc43)[C@H]2C)cc1 | 0.78 | 0.19 (inactive) | 0.217 | 0.0884 | 0.574 | 1.08 | 0.222 | 1.15 | 0.465 | 1.1 | 1.92 | 1.22 | 0.11 | 0.963 | 1.07 | 0.228 | -0.898 | 0.727 | 0.771 | 0.377 (inactive)
CO[C@@H]1COC(=O)CC=C[C@@H](C)[C@@H]2C=C[C@@H](O)[C@@H](COC(=O)CC=C[C@H]1C)O2 | -0.805 | 0.142 (inactive) | 0.0864 | -0.16 | -0.235 | -0.635 | 0.156 | 0.228 | 1.38 | -0.363 | 0.235 | -0.912 | -0.0662 | -1.24 | 1.33 | 1.1 | -0.443 | 1.47 | -0.38 | -2.29 (inactive)
COC(=O)CC=C[C@H](C)[C@H](CO)NS(=O)(=O)c1ccc(C)cc1 | -0.333 | 0.755 (inactive) | 0.0522 | -0.13 | 0.131 | -0.0961 | 0.121 | 0.217 | 0.91 | 0.579 | 0.422 | 0.447 | 0.265 | 0.466 | 0.525 | 0.621 | -0.655 | 0.701 | -0.037 | -0.54 (inactive)
C=CCC(OC(C)=O)[C@@H]1[C@@H](N(Cc2cc3ccccc3o2)C(=O)Cc2ccc(F)cc2)c2cc(OCCCO)ccc2N1C(=O)Cc1ccc(OC)cc1 (stereo not given in full) | 0.323 | -0.353 (inactive) | -0.0932 | -0.178 | -0.446 | -0.372 | -0.374 | -0.243 | 0.448 | -0.437 | -0.419 | -1.14 | -0.0602 | 0.0188 | 0.354 | -0.271 | 0.919 | 0.158 | 0.0264 | -0.188 (inactive)
O=C1C2C=CC(C(O)c3ccc([N+](=O)[O-])cc3)N(Nc3ccc([N+](=O)[O-])cc3)C2C(=O)N1c1ccccc1 (stereo not given) | 0.921 | 0.373 (inactive) | 0.351 | 0.0518 | 0.661 | 2.71 | 0.789 | 1.29 | -0.256 | 1.19 | 0.953 | 1.24 | 0.719 | 0.952 | -0.0127 | -0.519 | -1.95 | -0.139 | 1.37 | 0.319 (inactive)
